Structures can show the parent of a compound that is named as a salt.
Tested on: FLX1 + dox-induced PRKAR1A G325D
Test: difference in log2 fold change of viability vs plate median (dox-induced PRKAR1A G325D minus uninduced); higher = compound less effective when PKA is inhibited
Settings: concentration: not stated (2 or 5 uM); 5 days
Description: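 For each plate a log2 fold change vs the plate median was derived, and the values without dox were subtracted from those with dox, averaged over three biological replicates.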

Row | SMILES | difference in log2 fold change of viability
1 | CS(=O)(=O)N1CCN(Cc2cc3nc(-c4cccc5[nH]ncc45)nc(N4CCOCC4)c3s2)CC1 [Pictilisib (GDC-0941)] | -0.0931
2 | CNC(=O)CN1CCC(Oc2cc3c(Nc4cccc(Cl)c4F)ncnc3cc2OC)CC1 [Sapitinib (AZD8931)] | -0.745
3 | O=C(Nc1cccc(Cl)c1)Nc1ncc(CCNc2ncnc3ccsc23)s1 [SNS-314 Mesylate] | -0.153

— the supplement of paper PMC9925115
